{
  "source": "PubChem BioAssay (Tox21)",
  "note": "Results filed as inconclusive are left out. Where a call stands in place of a potency, no number is given. A structure can be active in one record and inactive in another. The source made the active and inactive calls. Calls come from the whole dose curve; as a rule, active = well fitted activation curve with a large enough effect in the repeat runs; inconclusive = weak or mixed curves; inactive = flat fitted curve, though single readings scatter. Potency is the fitted concentration of half-maximal effect.",
  "data": [
    {"assay": "A CellTox Green Cytotoxicity Assay to monitor cytotoxicity in HepG2 cells - 16 hour (AID 1224876); note: nearly all actives have a fitted effect of over 45% in size", "conditions": "CellTox Green fluorescence; series mostly up to 76.8 µM; cytotoxicity increase: at the top concentration", "from_the_text": "National Center for Advancing Translational Sciences [NCATS]\nNIH Chemical Genomics Center [NCGC]\nU.S. Environmental Protection Agency [EPA]\nNational Institutes of Environmental Health Sciences [NIEHS]\nNational Toxicology Program [NTP]\nCell-based models are critical for drug discovery. Determining the natural cytotoxic effects resulting from test compounds is an essential research activity. A CellTox Green Cytotoxicity Assay to monitor cytotoxicity in real time of continues cell culture during 40 hours of the compound treatment was used to screen Tox21 10K library compounds in HepG2 cells. CellTox Green Cytotoxicity Assay is a nonlytic, homogeneous, biofluorescent method to measure cytotoxicity in cell culture after experimental manipulation. The assay system uses a proprietary asymmetric cyanine dye that is excluded from viable cells but preferentially stains the dead cell's DNA. […] Viable cells produce no appreciable increases in fluorescence. Therefore, the fluorescence signal produced by the binding interaction with dead cell DNA is proportional to cytotoxicity.\nThe mixture of HepG2 cell suspension and reagents were dispensed at 600cells/6 ul/well in 1536-well tissue culture treated black solid bottom plates using a Multidrop dispenser. After the assay plates were incubated at a 37 C/5% CO2 incubator for 5 hours, 23 nL of compounds dissolved in DMSO, positive and negative controls was transferred to the assay plate by a pintool work station. The plates were incubated at 37 C for 40 hours. The fluorescence intensity were measured at 0h, 8h, 16h, 24h, 32h and 40h time points using ViewLux plate reader during compound treatment.", "values": [
      {"smiles": "O=C(O)C(F)(F)C(F)(F)C(F)(F)C(F)(F)C(F)(F)C(F)(F)C(F)(F)F", "Potency": "inactive"},
      {"smiles": "Oc1cc(Cl)ccc1Cl", "Potency": "inactive"},
      {"smiles": "Clc1nc(Cl)nc(Cl)n1", "Potency": "inactive"},
      {"smiles": "N#Cc1cc(Br)c(O)c(Br)c1", "Potency": "inactive"},
      {"smiles": "C#C[C@]1(O)CC[C@H]2[C@@H]3CCC4=CC(=O)CC[C@]4(C)[C@H]3CC[C@@]21C", "Potency": "inactive"},
      {"smiles": "CCCCCCCCCCCOC(=O)c1ccccc1C(=O)OCCCCCCCCCCC", "Potency": "inactive"},
      {"smiles": "CCCCC(CC)COC(=O)Cl", "note": "(stereo not given)", "cytotoxicity increase": "-0.743% (inactive)"},
      {"smiles": "CCN(N=O)C(N)=O", "Potency": "inactive"},
      {"smiles": "CCOc1cc(C=O)ccc1O", "Potency": "inactive"},
      {"smiles": "CCOC(=O)C(C)OC(=O)c1cc(Oc2ccc(C(F)(F)F)cc2Cl)ccc1[N+](=O)[O-]", "note": "(stereo not given)", "Potency": "inactive"},
      {"smiles": "O=[N+]([O-])c1cccc2ccccc12", "Potency": "inactive"},
      {"smiles": "C=CC(=O)OCCO", "Potency": "inactive"},
      {"smiles": "Cc1ccccc1[N+](=O)[O-]", "Potency": "inactive"},
      {"smiles": "CC(C)(OOC(C)(C)c1ccccc1)c1ccccc1", "Potency": "inactive"},
      {"smiles": "NNC(=S)NN", "Potency": "inactive"},
      {"smiles": "CNC(=O)N(C)c1nnc(C(C)(C)C)s1", "Potency": "inactive"},
      {"smiles": "CC(C)(C)c1ccccc1O", "Potency": "44.2 µM (active)"},
      {"smiles": "N#CC(Br)Br", "Potency": "inactive"},
      {"smiles": "CCCCCCCCC(=O)NCc1ccc(O)c(OC)c1", "Potency": "inactive"},
      {"smiles": "CCCCCCOC(=O)c1ccccc1C(=O)OCCCCCC", "Potency": "inactive"},
      {"smiles": "C=CCN(CC=C)C(=O)C(Cl)Cl", "Potency": "inactive"},
      {"smiles": "CC(O)CCO", "note": "(stereo not given)", "Potency": "inactive"},
      {"smiles": "CCc1cccc(CC)c1N(COC)C(=O)CCl", "Potency": "inactive"},
      {"smiles": "CC(C)(c1cc(Cl)c(O)c(Cl)c1)c1cc(Cl)c(O)c(Cl)c1", "Potency": "inactive"},
      {"smiles": "CC(C)C(=O)OCC(C)(C)C(OC(=O)C(C)C)C(C)C", "note": "(stereo not given)", "Potency": "inactive"},
      {"smiles": "Oc1ccc(-c2ccccc2)cc1", "cytotoxicity increase": "-11.5% (inactive)"},
      {"smiles": "NNC(N)=S", "Potency": "inactive"},
      {"smiles": "O=[N+]([O-])c1ccc(O)c([N+](=O)[O-])c1", "Potency": "inactive"},
      {"smiles": "CCOC(=S)S", "Potency": "inactive"},
      {"smiles": "C[C@]12CCC(=O)C[C@@H]1CC[C@@H]1[C@@H]2CC[C@]2(C)[C@@H](O)CC[C@@H]12", "Potency": "inactive"},
      {"smiles": "CCCCCCCCOC(=O)c1ccccc1C(=O)OCCCCCCCC", "Potency": "inactive"},
      {"smiles": "Brc1ccc(Oc2cc(Br)c(Br)cc2Br)c(Br)c1", "Potency": "inactive"},
      {"smiles": "O=[N+]([O-])c1c(Cl)c(Cl)c(Cl)c(Cl)c1Cl", "Potency": "inactive"},
      {"smiles": "NC(=S)Nc1ccccc1", "Potency": "49.8 µM (active) and inactive"},
      {"smiles": "CCC(=O)O[C@H]1CC[C@H]2[C@@H]3CCC4=CC(=O)CC[C@]4(C)[C@H]3CC[C@]12C", "Potency": "38.9 µM (active)"},
      {"smiles": "COc1ccc(C(CN(C)C)C2(O)CCCCC2)cc1", "note": "(stereo not given)", "Potency": "inactive"},
      {"smiles": "N#CCCCl", "Potency": "inactive"},
      {"smiles": "CC(C)=CC1C(C(=O)OCc2coc(Cc3ccccc3)c2)C1(C)C", "note": "(stereo not given)", "Potency": "inactive"},
      {"smiles": "CC(C)N(C(=O)SCC(Cl)=C(Cl)Cl)C(C)C", "Potency": "inactive"},
      {"smiles": "CCCCNC(=O)n1c(NC(=O)OC)nc2ccccc21", "Potency": "inactive"}
    ]}
  ]
}
